Data from PubChem BioAssay (NCATS).
Values joined by “and” are separate entries in the source; they are usually repeats but may differ in a detail not shown here. Equal values may be shown once. Records with an inconclusive call do not appear. Active and inactive are the calls of the source. Unless noted, calls follow the shape of the dose curve; as a rule, active = well fitted curve in the direction sought with a large enough effect; inconclusive = small, poorly fitted or top-dose-only effect, or another doubt; inactive = no such curve, though single readings can be large; an effect the other way counts as inactive or inconclusive.

Columns and labels:
[1] = molecular target: T1, Hexokinase-4 (Homo sapiens) + Glucokinase regulatory protein (Homo sapiens) (UniProt P35557+Q14397); assay: qHTS assay for inhibitors of recombinant human GCK-GKRP interaction: Diaphorase-coupled assay (AID 743205)
How it was run: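 Resorufin fluorescence (525/590 nm), read each minute over 30 min, reports GCK activity coupled via G6PDH and diaphorase. Reaction: 10 nM GST-GCK, 10 nM FLAG-GKRP, 5 mM glucose, 0.4 mM ATP, 0.15 mM NADP+, 0.1 mM resazurin.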

[2] = molecular target: T1, Hexokinase-4 (Homo sapiens) + Glucokinase regulatory protein (Homo sapiens); assay: qHTS assay for inhibitors of recombinant human GCK-GKRP interaction: ADP-Glo assay (AID 743206);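 also: plate controls were DMSO plus enzyme for no effect and no enzyme for full effect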
How it was run: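 Pin-transferred compounds meet a 15 nM GST-GCK/15 nM FLAG-GKRP/2 uM S6P mix (dispense concentrations). ATP is then added to 0.4 mM final with 5 mM glucose, and the reaction runs 60 min at room temperature. ADP is quantified luminescently.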

[3] = molecular target: T1, Hexokinase-4 (Homo sapiens) + Glucokinase regulatory protein (Homo sapiens); assay: qHTS assay for inhibitors of recombinant human GCK-GKRP interaction: HTRF assay (AID 743207);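 also: 0% = DMSO with GCK present and -100% = DMSO wells lacking GCK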
How it was run: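 HTRF read-out (ex 320 nm; 615/665 nm emission) after 60 min RT equilibration of 5 nM GST-GCK, 5 nM FLAG-GKRP, 2 uM S6P, compound and anti-FLAG/anti-GST detection antibodies; signal normalized between DMSO wells with and without GCK.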

[4] = qHTS Assay for Identifying Gametocytocidal Compounds (AID 743244);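 also: % is scaled to controls: 0 for no effect and ±100 for the full control effect; actives lower the fluorescent signal which means gametocytes are killed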; settings: P. falciparum 3D7 stage III-V gametocytes, alamarBlue, 72 h; max response: stronger effect = lower value
How it was run: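 Fluorescence at Ex 525/Em 598 nm, recorded 24 h after alamarBlue addition, reports residual metabolic activity of 3D7 gametocytes (stages III–V) following 72 h compound exposure at 37 °C, 5% CO2.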

[5] = qHTS profiling of the MIPE4 collection as inhibitors of Plasmodium falciparum (3D7) proliferation (AID 743344; call rule not given here;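 also: scaled between DMSO vehicle wells and 0.29 µM artemisinin as full inhibition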); settings: P. falciparum 3D7 in erythrocytes, SYBR Green DNA fluorescence, 72 h; at 28.5 µM (top of the series) unless noted
How it was run: (§1)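 Parasite DNA was quantified by SYBR Green I fluorescence (ex 485, em 535 nm) after overnight lysis in saponin/Triton buffer at room temperature. Cultures at 0.3% parasitemia and 2.5% hematocrit were first exposed to compound for 72 h at 37 C; signals were normalised to artemisinin (0.29 uM) and vehicle wells.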

[6] = qHTS profiling of the MIPE4 collection as inhibitors of Plasmodium falciparum (DD2) proliferation (AID 743345; call rule not given here); settings: P. falciparum Dd2 in erythrocytes, SYBR Green DNA, 72 h; at 28.5 µM (top of the series) unless noted
How it was run: as §1

[7] = qHTS profiling of the MIPE4 collection as inhibitors of Plasmodium falciparum (DD2) proliferation (Rep 2) (AID 743346; call rule not given here); settings: P. falciparum Dd2 in erythrocytes, SYBR Green DNA, 72 h; at 28.5 µM (top of the series) unless noted
How it was run: as §1

[8] = qHTS profiling of the MIPE4 collection as inhibitors of Plasmodium falciparum (HB3) proliferation (AID 743347; call rule not given here;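 also: plate controls were DMSO vehicle wells for no effect and artemisinin wells for full effect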); settings: P. falciparum HB3 in erythrocytes, SYBR Green DNA, 72 h; at 28.5 µM (top of the series) unless noted
How it was run: as §1

[9] = High-throughput drug toxicity screening in the BPDCN cell line Gen2.2 (AID 1224824; call rule not given here;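 also: cells exposed to compounds for 48 h before reading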); settings: Gen2.2 BPDCN cells; at 45.8 µM (top of the series) unless noted
How it was run: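 CellTiter-Glo luminescence after 48 h compound exposure of Gen2.2 cells; percent activity set with DMSO as 100% and bortezomib (9.2 uM final) as 0%. Cells seeded at 500 per well, RPMI + 10% FBS, 37 °C.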

[10] = High-throughput drug toxicity screening in the BPDCN cell line Cal-1 (AID 1224825; call rule not given here); settings: Cal-1 BPDCN cell viability, qHTS; at 45.8 µM (top of the series) unless noted
How it was run: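 CellTiter-Glo luminescence after 48 h compound exposure; percent activity scaled with DMSO as 100% and bortezomib (9.2 uM final) as 0%. Cal-1 cells seeded at 500/well in RPMI, 10% FBS, no phenol red.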

[11] = qHTS assay for measurement of the activity of small molecule inhibitors on Zika virus induced Caspase-3 activity in human iPSC derived neural progenitor cells (hNPCs) (AID 1224857); also: % of control where 0% means no effect; nearly all actives have a fitted effect of over 65% in size
How it was run: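 Zika virus (2 FFU/cell) infection of human iPSC-derived NPCs, 6 h, following 1 h compound preincubation. Read-out: Caspase-Glo 3/7 luminescence.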

[12] = qHTS assay for measurement of the activity of small molecule inhibitors on Zika virus induced Caspase-3 activity in human astrocytoma cells (AID 1224859);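 also: plate controls were ZIKV-infected untreated cells for no effect and uninfected cells for full effect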
How it was run: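 Caspase activation in ZIKV-infected SNB-19 cells (2 FFU/cell, 6 h) measured by Caspase-Glo 3/7 luminescence after 30 min RT; compound pre-incubated 1 h; normalised to uninfected and infected controls.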

[13] = qHTS assay for small molecule agonists of the antioxidant response element (ARE) signaling pathway measured by Nrf2-dependant transcriptional activity (AID 720636; active = well fitted curve in the direction sought with a large enough effect in the repeat runs; an effect the other way counts as inactive or inconclusive;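 also: HepG2 cells with an ARE-driven luciferase reporter; % of control where 0% means no effect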)
How it was run: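 Attachment 6 hr at 37 C, then compound versus DMSO vehicle for 16 hr in ARE-luc HepG2 cells (1% dialyzed FBS); luminescence recorded 30 min after ONE-Glo addition at room temperature.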

[14] = qHTS assay for small molecule antagonists of the retinoid-related orphan receptor gamma (ROR-gamma) signaling pathway - cell viability counter screen (AID 720652; active = well fitted curve in the direction sought with a large enough effect in the repeat runs; an effect the other way counts as inactive or inconclusive;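 also: CHO reporter cells with doxycycline-induced ROR-gamma expression; compound exposure lasted 16 hr before ATP read; % is scaled to controls: 0 for no effect and ±100 for the full control effect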)
How it was run: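 Cytotoxicity counter screen: intracellular ATP (CellTiter-Glo luminescence) measured in the doxycycline-induced CHO RORE-luciferase reporter line after 16 hr compound exposure at 37 C, 5% CO2.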

[15] = qHTS assay for small molecule agonists of the antioxidant response element (ARE) signaling pathway measured by Nrf2-dependant transcriptional activity - cell viability counter screen (AID 720653; active = well fitted curve in the direction sought with a large enough effect in the repeat runs; an effect the other way counts as inactive or inconclusive; also: % is scaled to controls: 0 for no effect and ±100 for the full control effect); settings: ARE-bla HepG2 viability, CellTiter-Glo ATP luminescence, 16 h; max response: stronger effect = lower value
How it was run: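 ARE-bla HepG2 cells treated with compounds for 16 h at 37C; this counter screen measures viability as intracellular ATP by CellTiter-Glo luminescence after 30 min at room temperature.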

[16] = qHTS assay for cell viability of HEK293 cells (AID 743288); settings: ATP luminescence (CellTiter-Glo), 18 h; max response: stronger effect = lower value; also: % is scaled to controls: 0 for no effect and ±100 for the full control effect; nearly all actives have a fitted effect of over 50% in size
How it was run: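 ATP luminescence (CellTiter-Glo) reports metabolically competent cell number after parental HEK293 cells, 2,000/well, were treated with DMSO-dissolved compounds for 18 h at 37 C; reagent incubation 30 min, room temperature.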

[17] = qHTS assay for cell viability of the p53RE-bla HCT-116 cell line (AID 743292); also: % is scaled to controls: 0 for no effect and ±100 for the full control effect; nearly all actives have a fitted effect of over 55% in size
How it was run: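 Compound-exposed HCT-116 (p53RE-bla) cells, 4,000 per well, were kept 16 h at 37 C following a 5 h preincubation. Cell number was estimated from total ATP by CellTiter-Glo luminescence read after 30 min at room temperature.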

T1 sequence (P35557 whole entry, looked up): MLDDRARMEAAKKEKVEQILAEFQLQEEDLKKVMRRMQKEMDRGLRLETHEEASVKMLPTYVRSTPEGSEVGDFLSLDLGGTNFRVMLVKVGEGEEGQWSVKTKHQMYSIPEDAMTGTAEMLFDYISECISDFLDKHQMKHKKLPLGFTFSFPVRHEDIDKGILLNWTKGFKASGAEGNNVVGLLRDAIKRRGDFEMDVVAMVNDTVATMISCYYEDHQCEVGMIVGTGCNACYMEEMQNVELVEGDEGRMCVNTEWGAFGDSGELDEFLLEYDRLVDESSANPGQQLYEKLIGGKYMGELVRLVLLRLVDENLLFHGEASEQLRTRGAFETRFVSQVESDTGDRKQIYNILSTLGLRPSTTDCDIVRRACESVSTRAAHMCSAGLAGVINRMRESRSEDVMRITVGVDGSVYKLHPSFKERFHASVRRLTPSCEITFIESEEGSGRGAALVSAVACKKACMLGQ
T1 sequence (Q14397 whole entry, looked up): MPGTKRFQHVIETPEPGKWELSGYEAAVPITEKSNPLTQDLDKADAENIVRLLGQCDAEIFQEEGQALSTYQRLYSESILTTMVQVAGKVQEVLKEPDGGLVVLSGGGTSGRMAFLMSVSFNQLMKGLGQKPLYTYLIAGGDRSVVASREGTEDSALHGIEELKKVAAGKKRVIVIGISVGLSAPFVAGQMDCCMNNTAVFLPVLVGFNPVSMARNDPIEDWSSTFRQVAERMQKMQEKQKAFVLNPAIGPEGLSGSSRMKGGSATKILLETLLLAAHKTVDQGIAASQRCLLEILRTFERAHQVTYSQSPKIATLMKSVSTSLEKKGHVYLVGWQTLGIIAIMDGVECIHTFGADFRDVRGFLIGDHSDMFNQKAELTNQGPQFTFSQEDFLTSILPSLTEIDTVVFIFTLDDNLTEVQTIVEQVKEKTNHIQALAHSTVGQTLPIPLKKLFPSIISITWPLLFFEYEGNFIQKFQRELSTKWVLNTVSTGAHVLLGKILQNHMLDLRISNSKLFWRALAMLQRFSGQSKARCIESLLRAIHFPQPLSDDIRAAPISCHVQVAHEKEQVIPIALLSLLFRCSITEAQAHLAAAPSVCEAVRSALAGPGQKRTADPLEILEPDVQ

SMILES | outcome [1] | outcome [2] | outcome [3] | max response [4] | parasite growth, % of DMSO control [5] [%] | parasite growth remaining, % of DMSO control (lower = more inhibition) [6] [%] | parasite growth, % of control (lower = inhibition) [7] [%] | growth, % of control [8] [%] | cell viability, % of control (lower = more cytotoxic) [9] [%] | viability (% of control) [10] [%] | Potency [11] | Potency [12] | outcome [13] | Potency [14] | max response [15] | max response [16] | Potency [17]
NC(=O)c1cccc(N)c1 | inactive | inactive | inactive | 25.5% (inactive) | 96.3 | 95.5 | 93.2 | 54.9 | 84.2 | 109 | inactive | inactive | – | – | – | – | –
CC1=NN(c2ccccc2)C(=O)C1 | – | – | – | -1.13% (inactive) | 89.4 | 94.6 | 86.2 | 103 | 112 | 99.8 | inactive | inactive | inactive | inactive | -3.99% (inactive) and -6.22% (inactive) | -6.75% (inactive) and -3.56% (inactive) | inactive
CCc1c2c(nc3ccc(OC(=O)N4CCC(N5CCCCC5)CC4)cc13)-c1cc3c(c(=O)n1C2)COC(=O)[C@]3(O)CC | – | – | – | 2.43% (inactive) | 66.3 | 59.3 | 67.7 | 71.1 | 21.9 | 8.86 | inactive | inactive | – | – | – | – | –
OCc1ccc(-c2nn(Cc3ccccc3)c3ccccc23)o1 | inactive | inactive | inactive | – | 74.2 | 85 | 73.7 | 21.8 | 199 | 104 | inactive | inactive | – | – | – | – | –
Clc1ccccc1CN1CCc2sccc2C1 | – | – | – | – | – | – | – | – | 91.7 | 45.9 | inactive | inactive | – | – | – | – | –
CC1CC2C3CCC4=CC(=O)C=C[C@]4(C)[C@@]3(F)[C@@H](O)C[C@]2(C)[C@@]1(O)C(=O)CO (some centres undefined) | inactive | inactive | inactive | 8.59% (inactive) | 85.2 | 90.6 | 85.8 | 102 | 115 | 56.6 | inactive | inactive | – | – | – | – | –
CN(CCOc1ccc(CC2SC(=O)NC2=O)cc1)c1ccccn1 (centres undefined) | – | – | – | 11.4% (inactive) | 98.7 | 93.4 | 95.7 | 60.7 | 101 | 107 | inactive | inactive | – | – | – | – | –
Nc1nc(N)nc(-c2cc(Cl)ccc2Cl)n1 | – | – | – | 11.2% (inactive) | 83.2 | 88.9 | 128 | 97.7 | 126 | 98 | inactive | inactive | – | – | – | – | –
Cn1nnc2c(C(N)=O)ncn2c1=O | – | – | – | -7.58% (inactive) | 97.2 | 86.5 | 120 | 98.2 | 79.7 | 80.1 | inactive | inactive | – | – | – | – | –
